Measured values reported in PubChem BioAssay AID1159580 (chemical genetic matrix, 2015).
“And” between values parts separate entries of the source, which are not always exact repeats. Equal entries are not always repeated. In all, about 5,500 compounds went through this assay and about 2,000 (36%) were called active. Not shown: some 18% with an inconclusive outcome. Cut-off read from the data, not from the text of the source: active = normalized growth mostly below about 0.91 (no sharp cut-off); inconclusive = no clear call, values can overlap the other calls; inactive = mostly above about 0.92. The list shows a part of the results.

Experiment: chemical genetic growth profiling, strain panel (AID 1159580);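 note: tested at 20 µM; growth read once vehicle control cultures reached saturation at 30 °C; 1 = growth at the plate median or of vehicle wells; lower values mean less growth of the strain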
Settings: growth OD

Measured: normalized growth

CN1CCC(=C2c3ccccc3CC(=O)c3sccc32)CC1
inactive: S. cerevisiae deletion strains, locus YKL009W, strain mrt4, active compounds read low 1.02 | S. cerevisiae deletion strains, locus YKL068W, active compounds read low 1.02 | S. cerevisiae deletion strains, locus YKL085W, strain MDH1 (second series), active compounds read low 1.01 | S. cerevisiae deletion strains, locus YKL085W, strain MDH1, active compounds read low 1.01 | S. cerevisiae deletion strains, locus YKL160W, strain elf1, active compounds read low 0.987 | S. cerevisiae deletion strains, locus YKL190W, strain CNB1, active compounds read low 1.01 | S. cerevisiae deletion strains, locus YKR001C, strain vps1, active compounds read low 1.01 | S. cerevisiae deletion strains, locus YKR026C, strain gcn3, active compounds read low 0.981 | S. cerevisiae deletion strains, locus YKR091W, strain srl3, active compounds read low 0.979 | S. cerevisiae deletion strains, locus YLL001W, strain dnm1, active compounds read low 0.935 | S. cerevisiae deletion strains, locus YLL026W, active compounds read low 0.963 | S. cerevisiae deletion strains, locus YLL041C, strain sdh2, active compounds read low 0.986 | S. cerevisiae deletion strains, locus YLR027C, strain aat2, active compounds read low 0.973 | S. cerevisiae deletion strains, locus YLR039C, strain RIC1, active compounds read low 0.996 | S. cerevisiae deletion strains, locus YLR058C, strain SHM2, active compounds read low 1 | S. cerevisiae deletion strains, locus YLR102C, strain apc9, active compounds read low 1.01 | S. cerevisiae deletion strains, locus YLR113W, strain HOG1, active compounds read low 1.02 | S. cerevisiae deletion strains, locus YLR221C, strain rsa3, active compounds read low 1.04 | S. cerevisiae deletion strains, locus YLR258W, strain gsy2, active compounds read low 1.01 | S. cerevisiae deletion strains, locus YLR262C, strain YPT6 (second series), active compounds read low 0.956 | S. cerevisiae deletion strains, locus YLR262C, strain YPT6, active compounds read low 1 | S. cerevisiae deletion strains, locus YLR268W, strain sec22, active compounds read low 1.03 | S. cerevisiae deletion strains, locus YLR320W, strain mms22, active compounds read low 1.02 | S. cerevisiae deletion strains, locus YLR330W, strain CHS5, active compounds read low 1 | S. cerevisiae deletion strains, locus YLR342W, strain FKS1 (second series), active compounds read low 0.991 | S. cerevisiae deletion strains, locus YLR342W, strain FKS1, active compounds read low 0.967 | S. cerevisiae deletion strains, locus YLR357W, strain rsc2, active compounds read low 0.969 | S. cerevisiae deletion strains, locus YLR370C, strain arc18, active compounds read low 0.971 | S. cerevisiae deletion strains, locus YLR371W, strain rom2, active compounds read low 1.01 | S. cerevisiae deletion strains, locus YLR384C, strain iki3, active compounds read low 0.974 | S. cerevisiae deletion strains, locus YLR418C, strain cdc73, active compounds read low 0.976 | S. cerevisiae deletion strains, locus YML016C, strain PPZ1, active compounds read low 1.01 | S. cerevisiae deletion strains, locus YML032C, strain rad52, active compounds read low 1.02 | S. cerevisiae deletion strains, locus YML120C, strain ndi1, active compounds read low 0.965 | S. cerevisiae deletion strains, locus YML124C, strain tub3, active compounds read low 1.01 | S. cerevisiae deletion strains, locus YMR058W, strain fet3, active compounds read low 0.979 | S. cerevisiae deletion strains, locus YMR078C, strain ctf18, active compounds read low 1 | S. cerevisiae deletion strains, locus YMR125W, strain sto1, active compounds read low 0.955 | S. cerevisiae deletion strains, locus YMR129W, active compounds read low 0.981 | S. cerevisiae deletion strains, locus YMR205C, strain PFK2, active compounds read low 0.987 | S. cerevisiae deletion strains, locus YMR223W, strain ubp8, active compounds read low 0.993 | S. cerevisiae deletion strains, locus YMR231W, strain pep5, active compounds read low 0.974 | S. cerevisiae deletion strains, locus YMR263W, strain SAP30, active compounds read low 1.02 | S. cerevisiae deletion strains, locus YMR307W, strain GAS1, active compounds read low 0.971 | S. cerevisiae deletion strains, locus YNL067W, strain RPL9B, active compounds read low 1.02 | S. cerevisiae deletion strains, locus YNL071W, strain lat1, active compounds read low 0.987 | S. cerevisiae deletion strains, locus YNL128W, strain TEP1, active compounds read low 1.01 and 0.992 | S. cerevisiae deletion strains, locus YNL153C, strain GIM3, active compounds read low 1.02 and 0.986 | S. cerevisiae deletion strains, locus YNL175C, strain NOP13, active compounds read low 0.996 | S. cerevisiae deletion strains, locus YNL183C, strain NPR1, active compounds read low 0.991 | S. cerevisiae deletion strains, locus YNL197C, strain WHI3, active compounds read low 0.995 | S. cerevisiae deletion strains, locus YNL209W, strain ssb2, active compounds read low 0.988 | S. cerevisiae deletion strains, locus YNL224C, strain SQS1, active compounds read low 1.02 | S. cerevisiae deletion strains, locus YNL233W, strain BNI4, active compounds read low 1.01 | S. cerevisiae deletion strains, locus YNL248C, strain rpa49, active compounds read low 0.983 | S. cerevisiae deletion strains, locus YNL250W, strain rad50, active compounds read low 1.01 | S. cerevisiae deletion strains, locus YNL271C, strain bni1, active compounds read low 1.02 | S. cerevisiae deletion strains, locus YNL298W, strain CLA4, active compounds read low 1.01 | S. cerevisiae deletion strains, locus YNL307C, strain MCK1, active compounds read low 1 | S. cerevisiae deletion strains, locus YNL322C, strain KRE1 (second series), active compounds read low 0.975 | S. cerevisiae deletion strains, locus YNL322C, strain KRE1, active compounds read low 1.01 and 0.991 | S. cerevisiae deletion strains, locus YNR049C, strain mso1, active compounds read low 0.994 | S. cerevisiae deletion strains, locus YNR052C, strain pop2, active compounds read low 1.01 | S. cerevisiae deletion strains, locus YOL006C, strain TOP1, active compounds read low 1.05 | S. cerevisiae deletion strains, locus YOL012C, strain htz1 1.02 | S. cerevisiae deletion strains, locus YOL147C, strain pex11, active compounds read low 1 | S. cerevisiae deletion strains, locus YOR001W, strain rrp6, active compounds read low 0.95 | S. cerevisiae deletion strains, locus YOR061W, strain CKA2, active compounds read low 1.01 | S. cerevisiae deletion strains, locus YOR069W, strain VPS5, active compounds read low 0.999 | S. cerevisiae deletion strains, locus YOR070C, strain gyp1, active compounds read low 0.999 | S. cerevisiae deletion strains, locus YOR080W, strain dia2, active compounds read low 0.967 | S. cerevisiae deletion strains, locus YOR083W, strain WHI5 (second series), active compounds read low 1.01 | S. cerevisiae deletion strains, locus YOR083W, strain WHI5, active compounds read low 0.962 | S. cerevisiae deletion strains, locus YOR106W, strain vam3, active compounds read low 0.956 | S. cerevisiae deletion strains, locus YOR136W, strain idh2, active compounds read low 1 | S. cerevisiae deletion strains, locus YOR144C, strain elg1, active compounds read low 1 | S. cerevisiae deletion strains, locus YOR184W, strain ser1, active compounds read low 0.989 | S. cerevisiae deletion strains, locus YOR231W, strain MKK1, active compounds read low 1.02 | S. cerevisiae deletion strains, locus YOR265W, strain rbl2, active compounds read low 0.988 | S. cerevisiae deletion strains, locus YOR270C, strain vph1, active compounds read low 0.98 | S. cerevisiae deletion strains, locus YOR290C, strain snf2, active compounds read low 1 | S. cerevisiae deletion strains, locus YOR316C, strain cot1, active compounds read low 1.01 | S. cerevisiae deletion strains, locus YPL051W, strain arl3, active compounds read low 0.991 | S. cerevisiae deletion strains, locus YPL055C, strain LGE1, active compounds read low 1.01 | S. cerevisiae deletion strains, locus YPL078C, strain atp4, active compounds read low 0.923 | S. cerevisiae deletion strains, locus YPL106C, strain sse1, active compounds read low 0.979 | S. cerevisiae deletion strains, locus YPL240C, strain hsp82, active compounds read low 0.99 | S. cerevisiae deletion strains, locus YPL241C, strain CIN2, active compounds read low 1 | S. cerevisiae deletion strains, locus YPL256C, strain CLN2, active compounds read low 1.04 | S. cerevisiae deletion strains, locus YPR119W, strain clb2, active compounds read low 1.01 | S. cerevisiae deletion strains, locus YPR141C, strain kar3, active compounds read low 1.01 | S. cerevisiae deletion strains, locus YPR163C, strain tif3, active compounds read low 1.02 | S. cerevisiae deletion strains, locus YPR167C, strain met16, active compounds read low 1 | S. cerevisiae deletion strains, strain wtn01, active compounds read low 1.01 | S. cerevisiae strains, strain wild type, active compounds read low 1.01
